Source: PubChem BioAssay (several laboratories)
APP transl inh: APP translation inhibition | inhibition, % at 2 µM | 0.82% of 190,000 active | SH-SY5Y APP 5'UTR-luciferase reporter, luminescence | AID 1285;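 active = inhibition above a set limit, derived from the sample mean plus 3 SD, cut at about 45% in these data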
KLF5 inhibitor: kruppel-like factor 5 inhibition. 0.23% of 290,000 active. AID 1700. DLD-1 KLF5 promoter-luciferase reporter, luminescence. inhibition, % at 5 µM;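 active = inhibition above a per-plate limit of that plate's mean compound inhibition plus 3 SD, cut at about 60% in these data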;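 also: higher means less KLF5 promoter-driven luciferase light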
BaF3 tox: counter-screen for JAK2V617F inhibitors: parental Ba/F3 viability inhibitors; 1.1% of 220,000 active; inhibition, % at 5.6 µM; CellTiter-Glo ATP luminescence;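 active = inhibition above a per-campaign cutoff, the mean inhibition of all tested compounds plus 3 SD, cut at about 27% in these data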
Ba/F3 V617F tox: reduce viability of Ba/F3 cells dependent on JAK2V617F | AID 1446 | 1.1% of 220,000 active | inhibition, % at 5.6 µM | Ba/F3 EpoR-JAK2V617F viability, ATP luminescence;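 active = inhibition above the campaign mean plus 3 SD over all tested compounds, cut at about 24% in these data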;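 also: cytokine-independent growth of Ba/F3 cells driven by EpoR plus mutant JAK2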
aSyn 5UTR inh: 5' untranslated region of α-synuclein, MLPCN primary screen; alpha-synuclein 5'UTR reporter, inhibitor activity; inhibition, % (tested at 7.5 µM); 0.82% of 300,000 active; AID 1813; in the data active = inhibition above about 60%;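 also: H4 neuroglioblastoma cells stably carrying SNCA 5'UTR luciferase fusion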
IEC-6 tox: IEC-6 cytotoxicity, counter-screen for KLF5 inhibitors | luminescence viability | inhibition, % at 5 µM | 0.78% of 290,000 active; in the data active = inhibition above about 22%
Numbers stand for hits; n = inactive; u = inconclusive; x = not tested or not shown. Most compounds without a hit are left out; they make up all but 2.2% or so of the library.

SMILES | APP transl inh | KLF5 inhibitor | BaF3 tox | Ba/F3 V617F tox | aSyn 5UTR inh | IEC-6 tox
Cn1c(N)c(S(=O)(=O)N2CCCC2)c(=O)n(C)c1=O | x | n | x | x | n | n
CCC(=O)Nc1cccc(-c2ccc(N3CCC(C)CC3)nn2)c1 | x | n | x | x | n | n
COc1cccc2sc(N(CCCN(C)C)C(=O)c3ccc(S(=O)(=O)N4CCc5ccccc5C4)cc3)nc12 | x | n | x | x | 94 | n
CC(=O)Nc1ccc(S(=O)(=O)N2c3ccc(F)cc3CCC2C)cc1 (configuration not stated) | x | x | x | x | n | x
CCn1c(O)c(N=NC(=O)CNC(=O)Cc2ccccc2)c2ccccc21 | x | n | x | x | n | n
CCOc1ccc(OCC(=O)OCC(=O)NNC(=O)c2ccc([N+](=O)[O-])cc2)cc1 | x | x | x | x | n | x
CC[n+]1c(/C=C2\C=C(C)CC(C)(C)C2)sc2ccccc21 | n | n | 60 | 56 | n | n
CCCN(Cc1nnc(-c2ccccc2Cl)o1)C(=O)c1cc(S(=O)(=O)N2CCOCC2)ccc1F | x | x | x | x | n | x
CCC1Oc2ccc(C)cc2N(CC(=O)NCc2ccco2)C1=O (configuration not stated) | n | n | 90 | n | n | n
O=C(NCCCCCCNC(=O)N1CCCCCC1)N1CCCCCC1 | n | n | 55 | 50 | n | n
COc1cccc(C(=O)Nc2c3c(nn2-c2ccc(Cl)cc2)CS(=O)(=O)C3)c1OC | x | n | x | x | n | n
Cc1ccc(Cn2c(O)c(N=NC(=S)Nc3ccccc3F)c3ccccc32)cc1 | n | n | n | n | 71 | n
COc1ccc(-c2ncncc2-c2csc(C)n2)c(O)c1OC | n | n | n | n | n | n
COc1ccc(OC)c(-c2cc(C(=O)N/N=C/c3ccc(F)cc3)c3ccccc3n2)c1 | x | x | x | x | n | x
COCCn1c(=O)c2c(nc3n2CC(C)CN3CCc2ccccc2)n(C)c1=O (configuration not stated) | x | n | x | x | 67 | n
CCOc1ccc(N(CC(=O)NC2CCCC2)C(=O)CCC(=O)Nc2nccs2)cc1 | x | n | x | x | n | n
Brc1cccc(-c2nnc3n2CCCCC3)c1 | n | n | 96 | n | n | n
Oc1ccc(Nc2nc(N3CCCC3)c3ccccc3n2)cc1 | n | n | 60.6 | 48.2 | n | n
O=C(N/N=C/c1ccccc1O)C1CC(=O)N(c2ccc(Cl)cc2)C1 (configuration not stated) | x | n | x | x | 83 | n
C/C(=N\S(=O)(=O)c1ccc(C)cc1)N1CCCCC1 | n | n | 80 | n | n | n
Cn1c(=O)[nH]c(=O)c2c1nc(N1CCNCC1)n2CCOc1ccccc1 | n | n | n | n | n | n
NC(=O)c1oc2ccccc2c1NC(=O)c1ccc(F)cc1 | n | n | n | n | n | n
S=C(Nc1cccnc1)Nc1cccc2cnccc12 | n | n | n | n | 66.0 | n
CCN(CC)c1ccc(/C=N/NC(=O)Cc2cccs2)c(O)c1 | 64 | n | n | n | u | n
COc1ccc(C(=O)/C=C2\NCCc3cc(OC)c(OC)cc32)cc1OC | x | n | x | x | 64 | n
SMILES | APP transl inh | KLF5 inhibitor | BaF3 tox | Ba/F3 V617F tox | aSyn 5UTR inh | IEC-6 tox
COc1cc(/C=N/Nc2nc(N3CCCC3)nc(N3CCCC3)n2)ccc1O | n | n | n | n | n | n
O=C(c1ccc(Cl)cc1)c1cc([N+](=O)[O-])ccc1N1CCOCC1 | 92.9 | n | 74.2 | 72.5 | 117.6 | n
CCOCCn1c(N2CCN(c3ccccc3)CC2)nc2c1c(=O)[nH]c(=O)n2C | n | n | 54 | n | n | n
C=CCN(c1ccccc1OC)S(=O)(=O)c1ccc(Cl)c(C(=O)Nc2ccc(N3CCOCC3)cc2)c1 | n | n | n | n | 89.2 | n
Cc1ccc(Nc2c(-c3ccccn3)nc3cccc(C)n23)cc1 | 68 | n | n | n | n | n
COc1ccc(C=C2c3ccccc3C(=O)c3ccccc32)c(OC)c1 | x | n | 82.7 | 83.8 | 97.6 | 86.6
O=C(CNC(=O)c1ccccc1Br)N/N=C/c1ccco1 | x | n | x | x | n | n
Cc1ccccc1Cn1nnc(C(=O)Nc2cccc(C)c2C)c1N | n | n | 32 | 26 | n | n
COc1ccc(-c2cc(=O)c3c(O)c(OC)c(O)cc3o2)cc1 | n | n | n | n | 70 | n
Cc1cccc(C)c1NC(=O)NCc1ccco1 | x | n | n | n | n | n
CC1(c2ccc(Cl)cc2Cl)OCC(Cn2ccnc2)O1 (configuration not stated) | n | n | 95 | n | n | n
Cc1cccc(N(CC(=O)NC(C)(C)C)C(=O)CCC(=O)Nc2ccccn2)c1 | x | n | x | x | n | n
COc1cc(/C=C/c2nc3ccccc3c(=O)[nH]2)ccc1OC(F)F | x | n | x | x | n | n
CCOc1c(C)cnc2c1c(=O)n(Cc1c(F)cccc1Cl)c(=O)n2C | x | n | x | x | n | n
Cn1c(=O)cc(OCCCC(=O)NC2CCCC2)c2ccccc21 | n | n | 45 | 51 | n | n
Cc1nc(C)n(C(C)CNC(=O)c2ccco2)n1 (configuration not stated) | x | n | x | x | n | n
CC(=O)N(C)c1ccc(N=NC2C(=O)N(C(N)=S)N=C2C)cc1 (configuration not stated) | x | n | x | x | n | n
COc1ccc(C(=O)N/C(=C\c2ccco2)C(=O)NCCN2CCOCC2)cc1 | x | n | x | x | n | n
COc1ccc(OCC(=O)Nc2ccc(N3CCN(C(=O)c4ccco4)CC3)cc2)cc1 | n | n | 90 | n | n | n
O=c1c2cccc3c2c(nn1CN1CCOCC1)-c1ccccc1-3 | n | n | 27.7 | n | n | n
CCc1ccc(CC2S/C(=C(\C#N)C(C)=O)NC2=O)cc1 (configuration not stated) | n | n | n | n | n | 70.1
O=C(Nc1cccc(-c2ccc(N3CCCCC3)nn2)c1)c1ccc(Br)o1 | x | x | x | x | n | x
N#Cc1nc(COc2ccc(F)cc2)oc1N1CCC(Cc2ccccc2)CC1 | 66 | n | n | n | n | n
CC1(c2ccccc2)NC(=O)N(CC(=O)N2CCN(S(=O)(=O)c3cccc([N+](=O)[O-])c3)CC2)C1=O (configuration not stated) | x | x | x | x | n | x
Clc1ccc(-c2c[n+](Cc3ccc(Cl)cc3Cl)c3n2CCCCC3)cc1 | x | n | 73 | 73 | n | n
CC(C)c1ccc2c(c1)CCC1C(C)(CN)CCCC21C (configuration not stated) | x | n | 79 | 96 | 97 | n
O=[N+]([O-])c1ccccc1S(=O)(=O)c1ccccc1[N+](=O)[O-] | x | n | x | x | n | n
O=C(C/C=N/OCc1c(Cl)cccc1Cl)c1cnc(-c2ccccc2)s1 | n | n | 72.4 | n | n | n
